Test results taken from PubChem BioAssay AID504773 (Broad Institute, 2011).
Entries with a potency or affinity are not part of this list.

Biological target: Golgi-associated PDZ and coiled-coil motif-containing protein (Homo sapiens) (UniProt Q9HD26)
Assay: potency against CAL PDZ-peptide interaction – biochemical, fluorescence polarization, Cerulean-tagged CAL PDZ, cherry-picks, dose response (AID 504773);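 further: 0% = DMSO neutral wells and -100% = excess unlabeled competitor peptide wells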
Conditions: CAL PDZ-peptide binding, 1 h; series mostly up to 50 µM; activity change, negative = inhibition: at the top concentration;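 active means polarization signal falls with dose and the fitted half-maximal concentration is at or below ten times the sample's top valid dose; inconclusive means flat curve at 30 to 70% inhibition, or poor fit; inactive means signal rises, flat within 30%, or potency beyond limit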

Activity change, negative = inhibition, inactive:
Cc1ccc2nc(-c3cccc(Br)c3)cc(C(=O)NC3=NCCS3)c2c1 7.84%, O=c1c2cc3c(cc2[nH]c(=S)n1CCN1CCOCC1)OCO3 13.2%, O=C(CCCn1c(=S)[nH]c2cc3c(cc2c1=O)OCO3)N1CCN(c2ccc(Cl)cc2)CC1 16.6%, CCOC(=O)/C(N=Nc1ccc2c(c1)OCO2)=C(\C)O -20.9%, CCOC(=O)C1=C(C)OC(N)=C(C#N)C1c1cccc(C)c1 (configuration not stated) 8.6%, COc1ccc(C(=O)NC2(C(F)(F)F)C(=O)Nc3c2c(=O)[nH]c(=O)n3CCc2ccc(OC)c(OC)c2)cc1 (configuration not stated) 35.8%, CC1CCN(C(=O)COC(=O)c2cccs2)CC1 -53.2%, O=C(CNCc1ccccc1)Nc1ccc(F)cc1 8.72%, Cc1ccc(S(=O)(=O)N2CCN(CCC#N)CC2)cc1 9.54%, Cc1ccc2cc(C#N)c(N3CCCN(S(=O)(=O)c4ccccc4)CC3)nc2c1 -2.29%, Cc1cccc(-n2nc(C)c3c2NC2=C(C(=O)CCC2)C3c2ccccn2)c1 (configuration not stated) 23.4%, COc1ccc(OC)c(NC(=O)CS(=O)(=O)Cc2ccccc2)c1 8.81%, Cc1ccc(C(=O)NC(=S)N2CCN(c3cc(C)ccc3C)CC2)cc1 -8.14%, O=C(CCC(=O)N1CCN(c2ccccc2F)CC1)N1CCN(c2ccccc2)CC1 -7.56%, Cn1c(=O)c2c(ncn2CC(=O)Nc2nc(-c3ccccc3Cl)cs2)n(C)c1=O 6.53%, CCn1c(=O)c(C(C)=O)c(O)c2ccccc21 7.91%, CCOC(=O)c1ccc(NC(=S)N2CCCC(C(=O)N3CCCC3)C2)cc1 (configuration not stated) 26.2%, Cc1ccccc1-n1c(C)c(C#N)c(=O)c(-[n+]2ccccc2)c1[S-] -36.7%, N#Cc1ccc(CC(=O)c2ccccc2)[nH]c1=O 4.17%, COC(=O)N/N=C/c1sc(N2CCCCC2)nc1-c1cccs1 0.596%, Cc1cc(SC2CCOC2=O)nc2ccccc12 (configuration not stated) 6.41%, O=C(NCc1ccccc1Cl)C1CC(=O)N(Cc2ccccc2)C1 (configuration not stated) 11.4%, CCOC(=O)C1(Cc2cccc(Cl)c2)CCCN(C(=O)c2cccc(C)n2)C1 (configuration not stated) 22.9%, Cc1ccnc(SCC(=O)N2CCC(C(N)=O)CC2)n1 -6.75%, C(=C/c1nccc2c1[nH]c1ccccc12)/c1ccc2c(c1)OCO2 -6.34%, COc1ccc(Br)c(C(=O)NC2CCCC2)c1 18.1%, CN(C(=O)CC1C(=O)NCCN1CC(c1ccccc1)c1ccccc1)C(C1CC1)C1CC1 (configuration not stated) -16%, CCn1ncc(Br)c1C(=O)Nc1cccc(F)c1 14.7%, CCOC(=O)CCC(=O)Nc1ccc(S(=O)(=O)N2CCC(C)CC2)cc1 10.4%, CCOc1ccc(C2=Nn3c(nnc3-c3ccco3)SC2)cc1 1%, O=C(Nc1cc(Cl)ccc1N1CCOCC1)c1ccc2c(c1)OCCO2 -28%, O=C(N/N=C/c1ccc(OCc2ccccc2)cc1)c1ccc(O)cc1 12%, CCC(C)(C)NC(=O)CSc1nc(Cc2ccccc2)nc2ccccc12 9.79%, Cc1ccc(NC(=O)CN(C)C(=S)NC2CC2)cc1 -2.76%, COc1ccc(C(CNC(=O)COc2ccccc2-c2ccccc2)N2CCOCC2)cc1 (configuration not stated) -0.19%, C=CCn1c(NC(=O)c2ccco2)nc2ccccc21 -32.2%, CO[C@H]1O[C@H](C)[C@@H](O)C[C@H]1NC(=O)OCc1ccccc1 -71%
